# Data: PubChem BioAssay
# Calls of active or inactive are those of the source.
# Legend:
# [1] = small molecules captured by biotinylated probe aFSTL3 – biochemical, small-molecule microarray, fluorescence 635/667, stem cell growth factor project, primary screen (AID 1064); details: higher = more signal;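 further: measures binding of the biotinylated anti-FSTL3 antibody to printed compounds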
# [2] = binders from COS7 lysate, DM2A8 probe, primary screen, torsin A project, cell lysate, small-molecule microarray, fluorescence 635/667 (AID 1065); details: higher = more signal, COS7 lysate expressing mutant human TOR1A
# [3] = small molecules captured by biotinylated probe aFGF2 – biochemical, small-molecule microarray, fluorescence 635/667, stem cell growth factor project, primary screen (AID 1067); details: higher = more signal;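 further: measures binding of biotinylated aFGF2 protein to printed compounds on slides; z-score merges feature fluorescence and signal-to-noise across triplicate slides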
# [4] = small molecules captured by biotinylated probe aFGF10 – biochemical, small-molecule microarray, fluorescence 635/667, stem cell growth factor project, primary screen (AID 1071); details: higher = more signal;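 further: score merges 667 nm spot intensity and signal to noise from triplicate slides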
# [5] = molecular target: Neurogenic locus notch homolog protein 2 (Homo sapiens) (UniProt Q04721); assay: small molecules binding Notch2 protein – biochemical, small-molecule microarray, 635 nm fluorescence, stem cell growth factors, primary screen (AID 1073); details: higher = more signal
# [6] = molecular target: Pro-neuregulin-1, membrane-bound isoform (Homo sapiens) (UniProt Q02297); assay: small molecules binding neuregulin-1 protein – biochemical, small-molecule microarray, fluorescence 635/667, psychiatric disease protein project, primary screen (AID 1075); details: NRG1 binding, 635 nm fluorescence, higher = more signal;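 further: score combines 667 nm spot fluorescence with signal to noise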
# [7] = tested on: Neuregulin-1 EGF-like domain; assay: small molecules binding NRG1 EGF domain – biochemical, small-molecule microarray, 635 nm fluorescence, primary screen (AID 1081); details: higher = more signal;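 further: binding of the protein to compounds printed on small-molecule microarray slides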
# [8] = FRG1 expression reporter modulators in myotubes – cell-based, C2C12 myotubes, firefly/Renilla luciferase, luminescence, FRG1 inhibition for FSHD, primary screen (AID 1084); details: FRG1 promoter luciferase, higher = more signal, called active from +8 up or from −8 down
# [9] = small molecules captured by biotinylated probe aFST – biochemical, small-molecule microarray, fluorescence 635/667, stem cell growth factor project, primary screen (AID 1086); details: higher = more signal;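 further: score merges 667 nm fluorescence with signal-to-noise of each printed compound spot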
# [10] = binders of probe aHhip on microarray, primary screen, stem cell growth factor project, biochemical, small-molecule microarray, fluorescence 635/667 (AID 1087); details: higher = more signal;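 further: score merges spot fluorescence at 667nm with spot signal to noise ratio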
# [11] = tested on: PRMT1 (protein arginine N-methyltransferase 1); assay: small molecules binding arginine methyltransferase PRMT1 – biochemical, small-molecule microarray, 635 nm fluorescence, primary screen (AID 1088); details: higher = more signal;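 further: binding of Prmt1 protein to compounds spotted on small-molecule microarray slides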
# [12] = growth effects on S. cerevisiae YJM789 – YJM789 clinical isolate, OD600, 24 h, basal, primary screen (AID 1089); details: higher = more signal, called active from +8 up or from −8 down;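 further: growth of clinical yeast isolate S. cerevisiae YJM 789 seeded 1000 cells per well; test concentration not given here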
# [13] = S. pombe growth modifiers, basal conditions – strain 972, OD600, 24 h, no modulator, primary screen (AID 1090);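 further: basal condition with compound alone and no growth modifier present; test concentration not given here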; details: S. pombe 972 growth, higher = more signal, called active from +8 up or from −8 down
# [14] = budding yeast growth modifiers under rapamycin – strain BY4716, OD600, 96 h, primary screen (AID 1091); further: test concentration not given here; details: S. cerevisiae BY4716 + rapamycin, higher = more signal, called active from +8 up or from −8 down
# [15] = molecular target: Torsin-1A-interacting protein 2 (Homo sapiens) (UniProt Q8NFQ8); assay: small molecules binding lysate-expressed LULL1 – cell lysate, human LULL1 lysate, 635/667 nm fluorescence, primary screen (AID 1092); details: small-molecule microarray, hLULL1 lysate binding, 635 nm fluorescence; higher = more signal;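 further: probe is lysate of COS7 cells overexpressing human LULL1; score merges per-feature 667 nm fluorescence with signal-to-noise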
# [16] = optical density change of DRC41 E. coli – strain DRC41, OD650, 24 h, E. coli filamentation project, primary screen (AID 1093);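 further: MC1000 strain lacking acrAB efflux and sulA so SOS filamentation is blocked; test concentration not given here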; details: E. coli DRC41 growth, higher = more signal, called active from +8 up or from −8 down
# [17] = probe aLefty2 binding to arrayed compounds – biochemical, biotinylated probe, 635/667 nm fluorescence, primary screen (AID 1094); details: small-molecule microarray, higher = more signal;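 further: score merges spot fluorescence near 667 nm with spot signal-to-noise ratio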
# [18] = tested on: Noggin (protein binding on small-molecule microarray); assay: small molecules binding Noggin protein – biochemical, 635/667 nm fluorescence, primary screen (AID 1095); details: 635 nm fluorescence, higher = more signal;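 further: score merges 667 nm feature fluorescence with signal to noise over triplicate slides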
# [19] = molecular target: Neurogenic locus notch homolog protein 3 (Homo sapiens) (UniProt Q9UM47); assay: small molecules binding NOTCH3 protein – biochemical, 635/667 nm fluorescence, primary screen (AID 1096); details: small-molecule microarray, 635 nm fluorescence, higher = more signal
# [20] = probe aEGFR binding to arrayed compounds – biochemical, biotinylated probe, 635/667 nm fluorescence, primary screen (AID 1097); details: small-molecule microarray, higher = more signal;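 further: probe is a biotinylated anti-EGFR antibody binding compounds printed on slides; score combines fluorescence near 667 nm and signal to noise of each spot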
# Sequence of Torsin-1A-interacting protein 2 (Homo sapiens) (Q8NFQ8 whole entry, looked up): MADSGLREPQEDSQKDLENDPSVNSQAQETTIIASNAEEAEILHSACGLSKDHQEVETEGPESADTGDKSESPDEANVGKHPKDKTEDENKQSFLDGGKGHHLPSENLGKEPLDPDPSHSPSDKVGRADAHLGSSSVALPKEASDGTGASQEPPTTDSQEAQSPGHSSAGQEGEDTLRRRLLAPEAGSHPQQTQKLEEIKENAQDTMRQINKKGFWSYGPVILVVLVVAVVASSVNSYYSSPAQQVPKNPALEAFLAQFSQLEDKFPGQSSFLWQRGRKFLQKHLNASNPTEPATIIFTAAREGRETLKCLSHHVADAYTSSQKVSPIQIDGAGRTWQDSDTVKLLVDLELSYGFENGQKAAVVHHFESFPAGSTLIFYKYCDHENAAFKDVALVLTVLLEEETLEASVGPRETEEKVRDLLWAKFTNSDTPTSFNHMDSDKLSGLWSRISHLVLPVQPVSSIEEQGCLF
# Sequence of Neurogenic locus notch homolog protein 3 (Homo sapiens) (Q9UM47 whole entry, looked up): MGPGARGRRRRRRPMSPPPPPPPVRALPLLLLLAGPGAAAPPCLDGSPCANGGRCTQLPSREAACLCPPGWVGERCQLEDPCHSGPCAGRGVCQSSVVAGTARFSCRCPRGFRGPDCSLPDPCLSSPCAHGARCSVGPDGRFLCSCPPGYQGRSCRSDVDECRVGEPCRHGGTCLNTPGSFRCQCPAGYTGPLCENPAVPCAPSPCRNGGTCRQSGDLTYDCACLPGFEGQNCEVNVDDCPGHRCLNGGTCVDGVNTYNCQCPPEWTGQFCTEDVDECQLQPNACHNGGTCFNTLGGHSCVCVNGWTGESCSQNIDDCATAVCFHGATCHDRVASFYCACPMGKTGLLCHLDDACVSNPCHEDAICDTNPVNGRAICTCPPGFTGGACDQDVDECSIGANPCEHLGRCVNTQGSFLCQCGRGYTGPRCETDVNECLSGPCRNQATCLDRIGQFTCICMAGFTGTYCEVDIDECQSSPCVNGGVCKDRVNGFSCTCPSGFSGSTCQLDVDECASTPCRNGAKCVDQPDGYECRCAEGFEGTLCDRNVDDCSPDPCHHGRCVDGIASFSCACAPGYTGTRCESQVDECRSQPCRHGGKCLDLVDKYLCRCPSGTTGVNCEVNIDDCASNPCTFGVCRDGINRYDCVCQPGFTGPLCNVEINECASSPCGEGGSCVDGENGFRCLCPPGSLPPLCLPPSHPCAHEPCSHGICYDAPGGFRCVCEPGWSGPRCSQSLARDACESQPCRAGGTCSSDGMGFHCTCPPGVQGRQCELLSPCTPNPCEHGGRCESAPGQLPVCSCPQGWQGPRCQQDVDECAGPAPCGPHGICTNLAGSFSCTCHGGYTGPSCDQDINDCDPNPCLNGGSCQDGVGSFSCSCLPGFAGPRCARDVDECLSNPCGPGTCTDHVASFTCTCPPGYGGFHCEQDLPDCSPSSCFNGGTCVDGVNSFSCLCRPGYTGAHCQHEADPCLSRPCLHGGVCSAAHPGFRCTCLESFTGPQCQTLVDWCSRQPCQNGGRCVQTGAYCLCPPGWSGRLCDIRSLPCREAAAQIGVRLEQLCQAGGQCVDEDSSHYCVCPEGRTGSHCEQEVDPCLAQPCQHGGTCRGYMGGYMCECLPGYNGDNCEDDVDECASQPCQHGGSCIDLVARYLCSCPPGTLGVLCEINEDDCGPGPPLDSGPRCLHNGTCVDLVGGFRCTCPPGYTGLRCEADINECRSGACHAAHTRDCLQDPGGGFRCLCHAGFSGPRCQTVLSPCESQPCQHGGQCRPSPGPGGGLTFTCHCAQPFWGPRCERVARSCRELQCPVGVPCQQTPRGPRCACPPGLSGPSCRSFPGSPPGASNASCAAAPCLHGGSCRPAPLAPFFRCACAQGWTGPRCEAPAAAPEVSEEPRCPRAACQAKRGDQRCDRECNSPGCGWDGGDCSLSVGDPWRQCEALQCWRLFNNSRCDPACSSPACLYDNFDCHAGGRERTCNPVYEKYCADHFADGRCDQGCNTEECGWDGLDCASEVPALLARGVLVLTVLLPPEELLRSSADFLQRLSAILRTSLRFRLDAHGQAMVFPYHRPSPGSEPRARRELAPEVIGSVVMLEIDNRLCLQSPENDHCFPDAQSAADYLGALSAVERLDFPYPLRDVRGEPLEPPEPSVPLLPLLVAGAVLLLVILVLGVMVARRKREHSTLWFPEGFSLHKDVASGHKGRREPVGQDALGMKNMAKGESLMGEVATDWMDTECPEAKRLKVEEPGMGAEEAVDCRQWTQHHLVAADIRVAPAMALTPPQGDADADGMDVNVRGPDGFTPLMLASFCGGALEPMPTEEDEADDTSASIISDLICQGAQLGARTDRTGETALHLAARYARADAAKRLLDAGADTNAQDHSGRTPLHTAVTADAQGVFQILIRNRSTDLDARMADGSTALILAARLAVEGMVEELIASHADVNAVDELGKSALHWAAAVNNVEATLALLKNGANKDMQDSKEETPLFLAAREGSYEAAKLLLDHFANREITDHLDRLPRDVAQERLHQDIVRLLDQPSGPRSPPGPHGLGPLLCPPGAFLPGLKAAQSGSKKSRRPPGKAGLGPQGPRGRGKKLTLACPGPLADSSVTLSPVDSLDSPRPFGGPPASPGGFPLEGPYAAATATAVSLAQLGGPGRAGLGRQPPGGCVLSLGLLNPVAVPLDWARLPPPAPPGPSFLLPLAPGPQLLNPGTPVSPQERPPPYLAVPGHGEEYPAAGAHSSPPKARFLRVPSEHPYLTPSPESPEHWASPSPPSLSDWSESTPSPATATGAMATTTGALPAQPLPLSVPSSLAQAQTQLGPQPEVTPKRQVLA
# Sequence of Pro-neuregulin-1, membrane-bound isoform (Homo sapiens) (Q02297 whole entry, looked up, the tested form may be a part, canonical isoform): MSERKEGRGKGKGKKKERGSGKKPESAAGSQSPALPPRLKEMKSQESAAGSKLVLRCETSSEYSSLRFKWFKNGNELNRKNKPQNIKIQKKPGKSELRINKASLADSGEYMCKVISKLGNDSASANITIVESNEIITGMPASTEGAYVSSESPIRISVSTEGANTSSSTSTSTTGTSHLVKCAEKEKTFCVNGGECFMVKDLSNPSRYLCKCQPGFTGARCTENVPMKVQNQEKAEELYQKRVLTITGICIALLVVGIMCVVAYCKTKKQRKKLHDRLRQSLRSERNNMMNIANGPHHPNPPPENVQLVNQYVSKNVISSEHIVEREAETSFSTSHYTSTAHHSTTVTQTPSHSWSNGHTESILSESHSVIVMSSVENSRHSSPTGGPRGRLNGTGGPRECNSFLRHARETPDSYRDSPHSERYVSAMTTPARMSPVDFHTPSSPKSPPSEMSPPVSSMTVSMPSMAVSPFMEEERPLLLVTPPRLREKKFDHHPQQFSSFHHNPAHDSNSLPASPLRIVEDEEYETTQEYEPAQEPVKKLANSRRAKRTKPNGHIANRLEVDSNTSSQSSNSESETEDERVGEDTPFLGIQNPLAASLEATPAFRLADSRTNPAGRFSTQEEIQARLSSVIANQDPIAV
Compound,composite z-score [1],composite z-score [2],composite z-score [3],composite z-score [4],composite z-score [5],composite z-score [6],composite z-score [7],z-score [8],composite z-score [9],composite z-score [10],composite z-score [11],z-score [12],z-score [13],z-score [14],composite z-score [15],z-score [16],composite z-score [17],composite z-score [18],composite z-score [19],composite z-score [20]
CN1C(=O)[C@@]2(CCS(=O)(=O)c3ccccc3)N=C(c3ccc(OCCCO)cc3)O[C@H]2c2ccccc21,0.185,0.394,-0.102,0.832,1.45,1.59,1.34,-3.84 (inactive),1.09,-0.04,1.53,-0.175 (inactive),-0.585 (inactive),2.05 (inactive),3.05,0.708 (inactive),0.276,0.931,0.377,-0.0493
C=CCN1C(=O)[C@@]2(O[C@@H](CCn3cc([C@H](O)c4ccccc4)nn3)[C@H]([Si](C)(C)c3ccc(OC)cc3)[C@H]2C)c2ccccc21,-0.0119,0.395,-0.036,0.386,0.501,1.31,1.01,-1.45 (inactive),0.728,-0.289,1.55,-0.78 (inactive),-0.0638 (inactive),0.307 (inactive),1.02,1.1 (inactive),-0.0507,0.442,1.16,-0.094
C=CC[C@@]12N=C(c3ccc(OCCCO)cc3)O[C@@H]1c1ccccc1N(CCS(=O)(=O)c1ccccc1)C2=O,-0.015,-0.302,0.188,0.0692,0.659,1.22,1.32,0.601 (inactive),0.261,-0.0391,1.55,-0.484 (inactive),-1.56 (inactive),0.793 (inactive),2.34,1.45 (inactive),-0.291,1.28,1.13,0.0153
CCOC(=CC(=O)OC)CC(O)c1cccc(Cl)c1 (stereo not given),0.201,0.071,-0.0504,-0.157,-0.124,1.43,1.37,-3.65 (inactive),-0.595,-0.303,1.39,-4.05 (inactive),-7.01 (inactive),-1.53 (inactive),2.4,0.341 (inactive),-0.125,-0.673,0.27,-0.128
Cc1ccc(F)cc1S(=O)(=O)N[C@@H]1CCN(Cc2ccc(Oc3ccccc3)cc2)C1,-0.191,0.45,-0.144,-0.3,-0.155,0.0412,-0.014,-1.9 (inactive),0.0111,-0.34,-0.434,-21.2 (active),-21.4 (active),-3.22 (inactive),-0.367,-14.1 (active),-0.0073,0.966,0.551,-0.0953
COc1cc(CO)cc(I)c1O[C@H]1C=C(C(=O)NCCO)C[C@@H](N(CC2CCCCC2)C(=O)c2ccc(C(F)(F)F)cc2)[C@@H]1O,-0.356,0.0668,-0.101,0.268,0.546,0.115,1.02,-1.85 (inactive),0.0701,0.12,1.23,0.0635 (inactive),-0.169 (inactive),-0.0789 (inactive),1.89,1.78 (inactive),-0.166,0.586,0.937,-0.0828
COC(=O)[C@@]1(Cc2ccc(OC)cc2)[C@H]2c3cc(C(=O)N(C)C)n(Cc4nc5ccccc5[nH]4)c3C[C@H]2CN1C(=O)c1ccccc1,0.0732,-0.401,0.212,0.874,1.76,1.82,1.23,-1.62 (inactive),1.09,0.147,0.777,0.591 (inactive),1.49 (inactive),6.95 (inactive),3.61,-0.648 (inactive),0.3,0.493,1.02,0.329
C=CCN1Cc2ccccc2C[C@@]2(N=C(c3ccc(OCCCO)cc3)O[C@H]2c2ccccc2)C1=O,0.633,0.604,0.0109,-0.364,1.09,1.04,1.29,-1.32 (inactive),0.383,0.297,1.55,-4.69 (inactive),-11.1 (active),4.42 (inactive),3.13,0.55 (inactive),-0.051,1.04,0.968,0.0047
CCCC=C(CCC)[C@@H](NP(=O)(c1ccccc1)c1ccccc1)c1ccc(C(F)(F)F)cc1,-0.176,0.158,-0.0975,0.0842,0.131,1.74,0.557,1.96 (inactive),0.237,0.0216,0.804,-0.276 (inactive),0.423 (inactive),0.0291 (inactive),1.01,-0.159 (inactive),0.0593,-0.13,0.11,0.58
COc1ccc(CCNC(=O)[C@@]2(Sc3ccc(C)cc3)CC(=O)N(Cc3cc(C(F)(F)F)cc(C(F)(F)F)c3)[C@@H]2c2ccc(CO)cc2I)cc1,0.332,-0.671,-0.0894,-0.0189,-0.632,0.899,1.07,0.214 (inactive),0.582,-0.271,1.46,-2.62 (inactive),-3.09 (inactive),2.1 (inactive),1.94,0.152 (inactive),-0.0208,-0.299,-0.0768,-0.24
